According to PubChem BioAssay (Tox21):
Where “and” joins values, the source holds several entries; their conditions need not be identical. Identical values can stand only once. Records with an inconclusive call do not appear. A call without a number means that no potency is given here. More than one record can exist for a structure, and the calls need not agree. Calls of active or inactive are those of the source. Unless noted, calls come from the whole dose curve; as a rule, active = well fitted curve in the direction sought with a large enough effect in the repeat runs; inconclusive = weak or mixed curves; inactive = no such curve, though single readings can be large; an effect the other way counts as inactive or inconclusive.

Experiments:
[1] = qHTS assay to identify aromatase inhibitors - cell viability counter screen (AID 743084);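 note: cells stimulated with testosterone during compound exposure; nearly all actives have a fitted effect of over 55% in size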; note: potency is the fitted concentration of half-maximal effect
[2] = biological target: Aryl hydrocarbon receptor (Homo sapiens) (UniProt P35869); test: qHTS assay to identify small molecule that activate the aryl hydrocarbon receptor (AhR) signaling pathway (AID 743085);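 note: HG2L7.5c1 human HepG2 liver cells with stably integrated DRE-driven firefly reporter; series mostly up to about 70 µM; nearly all actives have a fitted effect of over 15% in size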
Aryl hydrocarbon receptor (Homo sapiens), sequence (P35869 whole entry, looked up): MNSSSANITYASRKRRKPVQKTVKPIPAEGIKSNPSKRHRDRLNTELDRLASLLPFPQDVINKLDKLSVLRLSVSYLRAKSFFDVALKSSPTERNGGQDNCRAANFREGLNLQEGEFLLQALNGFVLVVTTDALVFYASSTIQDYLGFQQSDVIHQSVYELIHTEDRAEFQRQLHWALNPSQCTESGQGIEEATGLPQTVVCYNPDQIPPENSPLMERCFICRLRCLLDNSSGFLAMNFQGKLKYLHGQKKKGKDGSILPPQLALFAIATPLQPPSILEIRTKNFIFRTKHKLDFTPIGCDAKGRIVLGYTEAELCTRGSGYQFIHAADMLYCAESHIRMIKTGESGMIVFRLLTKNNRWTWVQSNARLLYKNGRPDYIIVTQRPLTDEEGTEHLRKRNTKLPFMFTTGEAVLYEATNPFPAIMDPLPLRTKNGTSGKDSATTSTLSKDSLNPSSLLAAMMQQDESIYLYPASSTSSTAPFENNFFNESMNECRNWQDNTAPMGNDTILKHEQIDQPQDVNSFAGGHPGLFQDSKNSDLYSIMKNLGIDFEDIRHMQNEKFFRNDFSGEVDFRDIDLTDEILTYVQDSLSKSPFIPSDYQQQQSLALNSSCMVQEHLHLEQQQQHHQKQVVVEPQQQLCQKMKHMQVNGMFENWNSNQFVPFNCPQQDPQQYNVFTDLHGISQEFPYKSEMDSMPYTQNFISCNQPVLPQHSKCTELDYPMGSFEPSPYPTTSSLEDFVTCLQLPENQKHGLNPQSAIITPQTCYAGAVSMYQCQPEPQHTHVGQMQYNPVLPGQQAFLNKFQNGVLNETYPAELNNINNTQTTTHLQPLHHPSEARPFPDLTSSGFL
Outline: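 24 h compound exposure, 37C, HepG2-derived HG2L7.5c1 cells with DRE-responsive luciferase. Readouts: fluorescence viability, then luminescence at room temperature after 30 min.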

[3] = qHTS assay to identify small molecule that activate the aryl hydrocarbon receptor (AhR) signaling pathway - cell viability counter screen (AID 743086); note: nearly all actives have a fitted effect of over 45% in size; note: potency is the fitted concentration of half-maximal effect
Outline: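 Cytotoxicity counter screen: CellTiter-Fluor signal (30 min, 37 C) in 4000 HepG2 cells/well carrying the DRE-luciferase reporter, following 24 h compound exposure at 37 C.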

[4] = biological target: Peroxisome proliferator-activated receptor gamma (Homo sapiens) (UniProt P37231); test: qHTS assay to identify small molecule agonists of the peroxisome proliferator-activated receptor gamma (PPARg) signaling pathway (AID 743094; active = well fitted activation curve with a large enough effect in the signal ratio in the repeat runs, not every such curve was filed as active; the % refers to the signal ratio)
Peroxisome proliferator-activated receptor gamma (Homo sapiens), sequence (P37231 whole entry, looked up): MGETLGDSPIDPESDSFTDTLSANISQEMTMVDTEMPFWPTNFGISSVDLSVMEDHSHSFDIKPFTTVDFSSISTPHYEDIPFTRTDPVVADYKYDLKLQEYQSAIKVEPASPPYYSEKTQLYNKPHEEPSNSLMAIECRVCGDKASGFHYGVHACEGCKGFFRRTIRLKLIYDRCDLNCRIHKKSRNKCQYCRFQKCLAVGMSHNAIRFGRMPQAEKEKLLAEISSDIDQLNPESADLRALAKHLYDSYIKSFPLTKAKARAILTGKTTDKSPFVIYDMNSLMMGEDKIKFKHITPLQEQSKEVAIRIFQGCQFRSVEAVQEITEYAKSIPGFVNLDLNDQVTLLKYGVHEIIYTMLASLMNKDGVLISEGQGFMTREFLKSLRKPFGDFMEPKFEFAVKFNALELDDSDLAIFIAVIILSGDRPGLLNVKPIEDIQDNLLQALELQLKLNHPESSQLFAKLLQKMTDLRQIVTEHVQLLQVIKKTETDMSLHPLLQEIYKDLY
Outline: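 Cell-based bla reporter, HEK293H background, PPARg-driven UAS. Pre-incubation 5 h, 37C, 5% CO2. Compound 17 h, 37C. Substrate 1 h RT; fluorescence.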

[5] = biological target: Peroxisome proliferator-activated receptor gamma (Homo sapiens) (UniProt P37231); test: qHTS assay to identify small molecule antagonists of the peroxisome proliferator-activated receptor gamma (PPARg) signaling pathway (AID 743191; calls by dose curve; note: series mostly up to about 63 µM; nearly all actives have a fitted effect of over 30% in size)
Outline: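 Beta-lactamase reporter under UAS control in HEK293H PPARg-bla cells; compound treatment 17 h at 37C. Read-out: fluorescence intensity after 1 h room-temperature incubation with LiveBLAzer B/G FRET substrate.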

[6] = qHTS assay to identify small molecule antagonists of the peroxisome proliferator-activated receptor gamma (PPARg) signaling pathway - cell viability counter screen (AID 743194); note: nearly all actives have a fitted effect of over 55% in size; note: potency is the fitted concentration of half-maximal effect
Outline: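 Viability was measured as CellTiter-Glo luminescence in GeneBLAzer PPARg UAS-bla HEK293H cells. These cells had been exposed 17 h at 37 C to compounds together with rosiglitazone at 50 nM final, with the beta-lactamase readout taken in the same wells.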

[7] = qHTS assay for small molecule agonists of the antioxidant response element (ARE) signaling pathway (AID 743202; active = well fitted activation curve with a large enough effect in the signal ratio in the repeat runs, not every such curve was filed as active; the % refers to the signal ratio)
Outline: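 Beta-lactamase reporter activity, read as fluorescence intensity, reflects ARE/Nrf2 pathway induction in HepG2 cells after 16 h compound exposure at 37 C; substrate loading was 2 h at room temperature.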

[8] = qHTS assay for small molecule agonists of the antioxidant response element (ARE) signaling pathway - cell viability counter screen (AID 743203; calls by dose curve; note: nearly all actives have a fitted effect of over 55% in size; note: potency is the fitted concentration of half-maximal effect)
Outline: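 Measured in the same wells as the beta-lactamase ARE reporter, this read-out is CellTiter-Glo luminescence from HepG2 ARE-bla cells given compounds for 16 hrs.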

[9] = qHTS assay for small molecule activators of the heat shock response signaling pathway - cell viability counter screen (AID 743209); note: nearly all actives have a fitted effect of over 50% in size; note: potency is the fitted concentration of half-maximal effect
Outline: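 Same-well multiplex: after 2.5 h room-temperature incubation with LiveBLAzer B/G substrate and fluorescence reading, CellTiter-Glo reagent was added to HSE-bla HeLa cells that had received compound for 5 h at 37 C; luminescence read after 30 min.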

[10] = qHTS assay to identify small molecule agonists of the peroxisome proliferator-activated receptor delta (PPARd) signaling pathway - cell viability counter screen (AID 743211); note: nearly all actives have a fitted effect of over 55% in size; note: potency is the fitted concentration of half-maximal effect
Outline: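 Luminescent ATP viability assay (CellTiter-Glo, 30 min RT) in UAS-bla HEK293H cells carrying the PPAR delta reporter construct, 3000 cells/well, after a 17 h compound treatment at 37 C.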

[11] = qHTS assay to identify small molecule antagonists of the peroxisome proliferator-activated receptor delta (PPARd) signaling pathway - cell viability counter screen (AID 743213); note: nearly all actives have a fitted effect of over 50% in size
Outline: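 Luminescence from CellTiter-Glo, added after the bla read and incubated 30 min at room temperature, gives viability of HEK293H PPARd-bla cells exposed to compounds for 17 h at 37 C with 300 nM L165041.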

[12] = qHTS assay to identify small molecule agonists of the farnesoid-X-receptor (FXR) signaling pathway - cell viability counter screen (AID 743218); note: nearly all actives have a fitted effect of over 45% in size; note: potency is the fitted concentration of half-maximal effect
Outline: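 Readout: CellTiter-Glo luminescence, 30 min RT, multiplexed after the FXR-bla FRET reading. HEK 293T FXR-UAS-bla cells received compound 5 h post-plating and were incubated 16 h at 37 C.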

[13] = qHTS assay to identify small molecule antagonists of the farnesoid-X-receptor (FXR) signaling pathway - cell viability counter screen (AID 743221; active = well fitted cell-killing curve with a large enough effect in the repeat runs, not every such curve was filed as active; note: nearly all actives have a fitted effect of over 50% in size)
Outline: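 In GeneBLAzer FXR-UAS-bla HEK 293T cells stimulated with 50 uM chenodeoxycholic acid (final), compounds acted for 16 h at 37 C. Viability was assessed afterwards by CellTiter-Glo luminescence.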

[14] = biological target: Vitamin D3 receptor (Homo sapiens) (UniProt P11473); test: qHTS assay to identify small molecule antagonists of the vitamin D receptor (VDR) signaling pathway (AID 743223; active = well fitted inhibition curve with a large enough effect in the signal ratio in the repeat runs, not every such curve was filed as active; the % refers to the signal ratio; note: potency is the fitted concentration of half-maximal effect)
Vitamin D3 receptor (Homo sapiens), sequence (P11473 whole entry, looked up): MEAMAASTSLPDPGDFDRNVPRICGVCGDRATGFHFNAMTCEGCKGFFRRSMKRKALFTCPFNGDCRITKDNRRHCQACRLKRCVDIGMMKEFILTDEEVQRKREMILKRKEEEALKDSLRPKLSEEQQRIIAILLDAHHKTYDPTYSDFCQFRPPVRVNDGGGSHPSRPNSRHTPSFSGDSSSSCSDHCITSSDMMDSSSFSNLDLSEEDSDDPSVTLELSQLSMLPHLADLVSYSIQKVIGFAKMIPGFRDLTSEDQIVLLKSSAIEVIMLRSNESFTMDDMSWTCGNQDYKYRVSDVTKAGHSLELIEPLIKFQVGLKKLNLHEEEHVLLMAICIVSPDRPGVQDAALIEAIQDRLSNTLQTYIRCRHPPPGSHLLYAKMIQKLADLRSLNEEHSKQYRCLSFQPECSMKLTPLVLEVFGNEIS
Outline: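 Agonist 1alpha,25-dihydroxyvitamin D3 (3 nM in well) was added with each compound to VDR-bla cells preincubated 4 h. Cells stood 16 h at 37C, then FRET substrate 2 h at room temperature; fluorescence intensity recorded.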

[15] = biological target: Peroxisome proliferator-activated receptor delta (Homo sapiens) (UniProt Q03181); test: qHTS assay to identify small molecule antagonists of the peroxisome proliferator-activated receptor delta (PPARd) signaling pathway (AID 743215; active = well fitted inhibition curve with a large enough effect in the signal ratio in the repeat runs, not every such curve was filed as active; the % refers to the signal ratio;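 note: cells stimulated with agonist L165041 at 300 nM final during compound exposure; series mostly up to about 62 µM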)
Peroxisome proliferator-activated receptor delta (Homo sapiens), sequence (Q03181 whole entry, looked up): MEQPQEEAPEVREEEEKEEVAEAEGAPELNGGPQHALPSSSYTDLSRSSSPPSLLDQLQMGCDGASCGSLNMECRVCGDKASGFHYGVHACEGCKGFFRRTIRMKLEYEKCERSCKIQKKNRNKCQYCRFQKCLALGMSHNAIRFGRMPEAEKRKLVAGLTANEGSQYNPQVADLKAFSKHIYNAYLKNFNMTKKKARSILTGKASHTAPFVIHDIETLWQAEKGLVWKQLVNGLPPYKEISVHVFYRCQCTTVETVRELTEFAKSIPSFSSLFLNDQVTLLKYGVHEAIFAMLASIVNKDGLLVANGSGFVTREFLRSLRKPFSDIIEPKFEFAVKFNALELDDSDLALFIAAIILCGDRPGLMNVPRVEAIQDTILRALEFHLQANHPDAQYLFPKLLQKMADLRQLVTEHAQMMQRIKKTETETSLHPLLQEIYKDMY
Outline: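 Fluorescence from cleaved LiveBLAzer B/G FRET substrate (2 h, room temperature) reports PPARd-driven beta-lactamase in HEK293H UAS-bla cells. Cells had been treated 17 h at 37 C with compound plus 300 nM final L165041.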

[16] = qHTS assay for small molecule activators of the heat shock response signaling pathway (AID 743210; active = well fitted activation curve with a large enough effect in the signal ratio in the repeat runs, with a control signal flat, not every such curve was filed as active; the % refers to the signal ratio;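 note: HeLa cells with beta-lactamase reporter driven by heat shock elements; series mostly up to about 63 µM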)
Outline: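 Fluorescence from a cleaved B/G FRET substrate (2.5 h, room temp) reports HSE-driven beta-lactamase in HeLa cells treated 5 h at 37 C with DMSO-dissolved compounds.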

[17] = biological target: Bile acid receptor (Homo sapiens) (UniProt Q96RI1); test: qHTS assay to identify small molecule antagonists of the farnesoid-X-receptor (FXR) signaling pathway (AID 743217; active = well fitted inhibition curve with a large enough effect in the signal ratio in the repeat runs, not every such curve was filed as active; the % refers to the signal ratio)
Bile acid receptor (Homo sapiens), sequence (Q96RI1 whole entry, looked up): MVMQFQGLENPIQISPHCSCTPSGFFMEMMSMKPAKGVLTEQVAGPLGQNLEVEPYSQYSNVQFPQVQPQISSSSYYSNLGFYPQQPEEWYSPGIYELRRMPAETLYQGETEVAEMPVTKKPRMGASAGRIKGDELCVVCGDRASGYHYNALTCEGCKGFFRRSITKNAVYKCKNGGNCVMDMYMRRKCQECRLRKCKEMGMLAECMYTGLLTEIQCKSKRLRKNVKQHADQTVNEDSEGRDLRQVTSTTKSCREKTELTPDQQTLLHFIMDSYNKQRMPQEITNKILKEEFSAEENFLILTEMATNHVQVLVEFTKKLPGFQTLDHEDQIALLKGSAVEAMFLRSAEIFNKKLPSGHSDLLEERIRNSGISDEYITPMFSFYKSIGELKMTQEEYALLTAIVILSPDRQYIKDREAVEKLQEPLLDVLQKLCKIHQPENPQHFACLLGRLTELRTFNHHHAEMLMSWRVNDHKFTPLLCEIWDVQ
Outline: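 FRET fluorescence after 2 h room-temperature LiveBLAzer loading gives the readout. Prior step: FXR-bla HEK 293T cells, seeded and incubated 5 h, received test compounds plus 50 uM final CDCA for 16 h at 37 °C.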

[18] = biological target: Bile acid receptor (Homo sapiens) (UniProt Q96RI1); test: qHTS assay to identify small molecule agonists of the farnesoid-X-receptor (FXR) signaling pathway (AID 743220; active = well fitted activation curve with a large enough effect in the signal ratio in the repeat runs, not every such curve was filed as active; the % refers to the signal ratio)
Outline: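 FXR-UAS-bla HEK 293T cells carrying a UAS-driven beta-lactamase reporter were plated for 5 h at 37C/5% CO2, then exposed to DMSO-dissolved Tox21 10K compounds for 16 h at 37C. A LiveBLAzer B/G FRET substrate was loaded for 2 h at room temperature before fluorescence reading.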

[19] = biological target: Vitamin D3 receptor (Homo sapiens) (UniProt P11473); test: qHTS assay to identify small molecule agonists of the vitamin D receptor (VDR) signaling pathway (AID 743222; calls by dose curve)
Outline: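 Following 4 h attachment at 37C, VDR-bla cells (2,000 per well) received DMSO-dissolved compounds or controls. After 16 h incubation, LiveBLAzer B/G FRET substrate was added and fluorescence read 2 h later at room temperature.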

Structure (SMILES) | Potency [1] | Potency [2] | Potency [3] | Potency [4] | Potency [5] | Potency [6] | Potency [7] | Potency [8] | Potency [9] | Potency [10] | Potency [11] | Potency [12] | Potency [13] | Potency [14] | Potency [15] | outcome [16] | Potency [17] | outcome [18] | Potency [19]
NC(CO)(CO)CO | inactive | inactive | inactive | inactive | inactive | inactive | inactive | inactive | inactive | inactive | inactive | inactive | inactive | inactive | – | – | – | – | –
O=CC(=O)c1ccccc1 | inactive | inactive | inactive | inactive | – | inactive | inactive | inactive | – | inactive | inactive | inactive | inactive | – | inactive | – | – | – | –
CNNCc1ccc(C(=O)NC(C)C)cc1 | inactive | inactive | inactive | – | – | inactive | inactive | inactive | inactive | inactive | inactive | inactive | inactive | inactive | – | – | – | – | –
Cc1ncc([N+](=O)[O-])n1C | inactive | inactive | inactive | – | – | inactive | inactive | inactive | inactive | inactive | inactive | inactive | inactive | inactive | inactive | inactive | inactive | inactive | –
O=C(O)c1ccccc1 | inactive | inactive | inactive | inactive | inactive | inactive | inactive | inactive | inactive | inactive | inactive | inactive | inactive | inactive | – | – | – | – | –
CC(=O)CCC(=O)O | inactive | inactive | inactive | inactive | inactive | inactive | inactive | inactive | inactive | inactive | inactive | inactive | inactive | inactive | – | – | – | – | inactive
C1CCC(C(CC2CCCCN2)C2CCCCC2)CC1 (stereo not drawn) | 18.8 µM (active) | inactive | 18.8 µM (active) | – | inactive | 33.5 µM (active) | – | 29.8 µM (active) | 33.5 µM (active) | 26.6 µM (active) | – | 23.7 µM (active) | – | 21.3 µM (active) | – | – | – | – | –
Nc1ccc(S(N)(=O)=O)cc1 | inactive | inactive | inactive | – | – | inactive | inactive | inactive | inactive | inactive | inactive | inactive | inactive | – | – | inactive | – | – | –
Cn1c(=O)c2c(ncn2C)n(C)c1=O | inactive and 55.1 µM (active) | inactive | inactive and 69.4 µM (active) | – | – | inactive | inactive | inactive | inactive | inactive | inactive | inactive | inactive | – | – | – | – | – | –
Oc1ccccc1 | inactive | inactive | inactive | – | – | inactive | inactive | inactive | inactive | inactive | inactive | inactive | inactive | – | – | – | inactive | inactive | –
C=CCc1ccc(O)c(OC)c1 | inactive | inactive | inactive | inactive | – | inactive | inactive | inactive | inactive | inactive | inactive | inactive | inactive | – | – | – | – | – | –
CCCCOC(=O)c1ccc(O)cc1 | inactive | inactive | inactive | inactive | – | inactive | inactive | inactive | inactive | inactive | inactive | inactive | inactive | inactive | inactive | inactive | inactive | inactive | –
